The record followed here is publication PMC9911399, “Two distinct binding modes provide the RNA-binding protein RbFox with extraordinary sequence specificity”.

Substitutions are numbered along the chain they refer to; changes in the protein carry UniProt numbers. The full ranking holds about 16,000 sequences; the median of “ka relative to ugcaugu” is about 0.096, and the highest 2% start at about 0.35. What follows is part of a selection rich in the highest values, with near analogues and random picks from the rest.

To fix the notation:
B1: UCUUCUA (DNA:RNA)
RNA: GGGAGACCGGAAUUCAGAUUGUCCUCUUCUAUUAAAUCCCGUCGUAGCCACCA
DNA 1: CAATCTGAATTCCGGTCTCCC
DNA 2: TGGTGGCTACGACGGGATT
B2: CCUCCAG (DNA:RNA)
RNA: B1 RNA with U25C, U28C, U30A, A31G
DNA 1: CAATCTGAATTCCGGTCTCCC
DNA 2: TGGTGGCTACGACGGGATT
B3: GAACAGU (DNA:RNA)
RNA: GGGAGACCGGAAUUCAGAUUGUCCGAACAGUUUAAAUCCCGUCGUAGCCACCA
DNA 1: CAATCTGAATTCCGGTCTCCC
DNA 2: TGGTGGCTACGACGGGATT
B4: ACGUGUG (DNA:RNA)
RNA: B1 RNA with U25A, U27G, C29G, A31G
DNA 1: CAATCTGAATTCCGGTCTCCC
DNA 2: TGGTGGCTACGACGGGATT
B5: CCCUACC (DNA:RNA)
RNA: B1 RNA with U25C, U27C, C29A, U30C, A31C
DNA 1: CAATCTGAATTCCGGTCTCCC
DNA 2: TGGTGGCTACGACGGGATT
B6: UAUCCCC (DNA:RNA)
RNA: B1 RNA with C26A, U28C, U30C, A31C
DNA 1: CAATCTGAATTCCGGTCTCCC
DNA 2: TGGTGGCTACGACGGGATT
B7: AUUUAGC (DNA:RNA)
RNA: B3 RNA with G25A, A26U, A27U, C28U, U31C
DNA 1: CAATCTGAATTCCGGTCTCCC
DNA 2: TGGTGGCTACGACGGGATT
B8: CCCGUAG (DNA:RNA)
RNA: B1 RNA with U25C, U27C, U28G, C29U, U30A, A31G
DNA 1: CAATCTGAATTCCGGTCTCCC
DNA 2: TGGTGGCTACGACGGGATT
B9: CCUGGAG (DNA:RNA)
RNA: B1 RNA with U25C, U28G, C29G, U30A, A31G
DNA 1: CAATCTGAATTCCGGTCTCCC
DNA 2: TGGTGGCTACGACGGGATT
B10: GCAGUAG (DNA:RNA)
RNA: B3 RNA with A26C, C28G, A29U, G30A, U31G
DNA 1: CAATCTGAATTCCGGTCTCCC
DNA 2: TGGTGGCTACGACGGGATT
B11: CAGGUCU (DNA:RNA)
RNA: B3 RNA with G25C, A27G, C28G, A29U, G30C
DNA 1: CAATCTGAATTCCGGTCTCCC
DNA 2: TGGTGGCTACGACGGGATT
B12: CAUUAAC (DNA:RNA)
RNA: B3 RNA with G25C, A27U, C28U, G30A, U31C
DNA 1: CAATCTGAATTCCGGTCTCCC
DNA 2: TGGTGGCTACGACGGGATT
B13: UGCAUUC (DNA:RNA)
RNA: B1 RNA with C26G, U27C, U28A, C29U, A31C
DNA 1: CAATCTGAATTCCGGTCTCCC
DNA 2: TGGTGGCTACGACGGGATT
B14: UGCAUCG (DNA:RNA)
RNA: B1 RNA with C26G, U27C, U28A, C29U, U30C, A31G
DNA 1: CAATCTGAATTCCGGTCTCCC
DNA 2: TGGTGGCTACGACGGGATT
B15: UGCAUUG (DNA:RNA)
RNA: B1 RNA with C26G, U27C, U28A, C29U, A31G
DNA 1: CAATCTGAATTCCGGTCTCCC
DNA 2: TGGTGGCTACGACGGGATT
B16: UGCAUAC (DNA:RNA)
RNA: B1 RNA with C26G, U27C, U28A, C29U, U30A, A31C
DNA 1: CAATCTGAATTCCGGTCTCCC
DNA 2: TGGTGGCTACGACGGGATT
B17: UGCACCC (DNA:RNA)
RNA: B1 RNA with C26G, U27C, U28A, U30C, A31C
DNA 1: CAATCTGAATTCCGGTCTCCC
DNA 2: TGGTGGCTACGACGGGATT
B18: UGCAUGC (DNA:RNA)
RNA: B3 RNA with G25U, A26G, A27C, C28A, A29U, U31C
DNA 1: CAATCTGAATTCCGGTCTCCC
DNA 2: TGGTGGCTACGACGGGATT
B19: UUCAUGC (DNA:RNA)
RNA: B3 RNA with G25U, A26U, A27C, C28A, A29U, U31C
DNA 1: CAATCTGAATTCCGGTCTCCC
DNA 2: TGGTGGCTACGACGGGATT
B20: UGCUGCA (DNA:RNA)
RNA: B1 RNA with C26G, U27C, C29G, U30C
DNA 1: CAATCTGAATTCCGGTCTCCC
DNA 2: TGGTGGCTACGACGGGATT
B21: UGCGUCC (DNA:RNA)
RNA: B1 RNA with C26G, U27C, U28G, C29U, U30C, A31C
DNA 1: CAATCTGAATTCCGGTCTCCC
DNA 2: TGGTGGCTACGACGGGATT
B22: UGCAUCC (DNA:RNA)
RNA: B1 RNA with C26G, U27C, U28A, C29U, U30C, A31C
DNA 1: CAATCTGAATTCCGGTCTCCC
DNA 2: TGGTGGCTACGACGGGATT
B23: GUCCUGC (DNA:RNA)
RNA: B3 RNA with A26U, A27C, A29U, U31C
DNA 1: CAATCTGAATTCCGGTCTCCC
DNA 2: TGGTGGCTACGACGGGATT
B24: UGCAUAG (DNA:RNA)
RNA: B1 RNA with C26G, U27C, U28A, C29U, U30A, A31G
DNA 1: CAATCTGAATTCCGGTCTCCC
DNA 2: TGGTGGCTACGACGGGATT
B25: AACCCAG (DNA:RNA)
RNA: B3 RNA with G25A, A27C, A29C, G30A, U31G
DNA 1: CAATCTGAATTCCGGTCTCCC
DNA 2: TGGTGGCTACGACGGGATT
B26: CCAAUCA (DNA:RNA)
RNA: B1 RNA with U25C, U27A, U28A, C29U, U30C
DNA 1: CAATCTGAATTCCGGTCTCCC
DNA 2: TGGTGGCTACGACGGGATT
B27: UCAGUGG (DNA:RNA)
RNA: B3 RNA with G25U, A26C, C28G, A29U, U31G
DNA 1: CAATCTGAATTCCGGTCTCCC
DNA 2: TGGTGGCTACGACGGGATT
B28: AGUUGAG (DNA:RNA)
RNA: B1 RNA with U25A, C26G, C29G, U30A, A31G
DNA 1: CAATCTGAATTCCGGTCTCCC
DNA 2: TGGTGGCTACGACGGGATT
B29: AUAGCCG (DNA:RNA)
RNA: B3 RNA with G25A, A26U, C28G, A29C, G30C, U31G
DNA 1: CAATCTGAATTCCGGTCTCCC
DNA 2: TGGTGGCTACGACGGGATT
B30: AAGUGAG (DNA:RNA)
RNA: B3 RNA with G25A, A27G, C28U, A29G, G30A, U31G
DNA 1: CAATCTGAATTCCGGTCTCCC
DNA 2: TGGTGGCTACGACGGGATT
B31: UGCGUGG (DNA:RNA)
RNA: B3 RNA with G25U, A26G, A27C, C28G, A29U, U31G
DNA 1: CAATCTGAATTCCGGTCTCCC
DNA 2: TGGTGGCTACGACGGGATT
B32: UGCAUGA (DNA:RNA)
RNA: B1 RNA with C26G, U27C, U28A, C29U, U30G
DNA 1: CAATCTGAATTCCGGTCTCCC
DNA 2: TGGTGGCTACGACGGGATT
B33: UGCAUAA (DNA:RNA)
RNA: B1 RNA with C26G, U27C, U28A, C29U, U30A
DNA 1: CAATCTGAATTCCGGTCTCCC
DNA 2: TGGTGGCTACGACGGGATT
B34: UGCCUGG (DNA:RNA)
RNA: B3 RNA with G25U, A26G, A27C, A29U, U31G
DNA 1: CAATCTGAATTCCGGTCTCCC
DNA 2: TGGTGGCTACGACGGGATT
B35: UCCUGCA (DNA:RNA)
RNA: B1 RNA with U27C, C29G, U30C
DNA 1: CAATCTGAATTCCGGTCTCCC
DNA 2: TGGTGGCTACGACGGGATT
B36: UGCAUGG (DNA:RNA)
RNA: B3 RNA with G25U, A26G, A27C, C28A, A29U, U31G
DNA 1: CAATCTGAATTCCGGTCTCCC
DNA 2: TGGTGGCTACGACGGGATT
B37: UGCAUUA (DNA:RNA)
RNA: B1 RNA with C26G, U27C, U28A, C29U
DNA 1: CAATCTGAATTCCGGTCTCCC
DNA 2: TGGTGGCTACGACGGGATT
B38: UGCAUCA (DNA:RNA)
RNA: B1 RNA with C26G, U27C, U28A, C29U, U30C
DNA 1: CAATCTGAATTCCGGTCTCCC
DNA 2: TGGTGGCTACGACGGGATT
B39: UGCGUCA (DNA:RNA)
RNA: B1 RNA with C26G, U27C, U28G, C29U, U30C
DNA 1: CAATCTGAATTCCGGTCTCCC
DNA 2: TGGTGGCTACGACGGGATT

The test has as its target T1, RBFOX1 RRM RbFoxmut (Fox-RRM*) (Homo sapiens, UniProt Q9NWB1 109-208, R118D;E147R;N151S;E152T).
T1 sequence: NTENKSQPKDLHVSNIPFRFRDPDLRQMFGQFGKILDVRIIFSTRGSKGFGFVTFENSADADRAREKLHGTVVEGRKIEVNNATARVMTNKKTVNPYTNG
Description: EMSA; HiTS-Eq, 1 nM pool, 10 min; buffer printed only for the single-RNA assays: 10 mM Tris pH 7.5, 150 mM NaCl, 3.4 mM EDTA, 0.001% NP-40, 30 C. The note with it: tags: His6 N-terminal (pET28a); label: 5' 32P. An outline of the steps:
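Relative association constants, normalised to the cognate motif, were derived by comparing read counts of each RNA species with those of the control reaction. The RNA sequenced was the free fraction, separated by 8% native PAGE after a 10 min equilibration in 50 µL of 1 nM 5′-radiolabelled RNA (7 randomized nucleotides) with increasing concentrations of purified wild-type or mutant RbFox RRM.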
With B1, the binding signal is 0.0886 KA relative to UGCAUGU.

As for B2, the binding signal is 0.101 KA relative to UGCAUGU. As to B3, the binding signal was 0.0727 KA relative to UGCAUGU. As to B4, the binding signal was 0.203 KA relative to UGCAUGU. In the case of B5, the binding signal was 0.0909 KA relative to UGCAUGU. Next, B6: 0.0611 KA relative to UGCAUGU; B7: 0.134 KA relative to UGCAUGU. As for B8, the binding signal is 0.101 KA relative to UGCAUGU. The value for B9 was 0.113 KA relative to UGCAUGU. With B10, the binding signal was 0.122 KA relative to UGCAUGU. For B11, the binding signal was 0.0783 KA relative to UGCAUGU.

B12: the binding signal was 0.113 KA relative to UGCAUGU.

B13: the binding signal is 0.13 KA relative to UGCAUGU. For the molecule B14, the binding signal was 0.922 KA relative to UGCAUGU. Take B15: the binding signal was 0.494 KA relative to UGCAUGU.

Take B16: the binding signal is 0.161 KA relative to UGCAUGU. On to B17, for which the binding signal was 0.127 KA relative to UGCAUGU. Regarding B18, the binding signal is 1.29 KA relative to UGCAUGU. B19: the binding signal was 0.13 KA relative to UGCAUGU. The value for B20 was 0.251 KA relative to UGCAUGU; that for B21 was 0.091 KA relative to UGCAUGU; that for B22 was 0.421 KA relative to UGCAUGU. For the molecule B23, the binding signal is 0.104 KA relative to UGCAUGU. Regarding B24, the binding signal is 0.146 KA relative to UGCAUGU. Take B25: the binding signal was 0.0936 KA relative to UGCAUGU. Take B26: the binding signal was 0.0737 KA relative to UGCAUGU.

For B27, the binding signal was 0.101 KA relative to UGCAUGU. Next, B28: 0.133 KA relative to UGCAUGU; B29: 0.119 KA relative to UGCAUGU; B30: 0.137 KA relative to UGCAUGU. Consider B31, for which the binding signal is 0.138 KA relative to UGCAUGU.

As to B32, the binding signal was 0.692 KA relative to UGCAUGU. B33: the binding signal is 0.146 KA relative to UGCAUGU. In the case of B34, the binding signal is 0.233 KA relative to UGCAUGU. Regarding B35, the binding signal is 0.24 KA relative to UGCAUGU. On to B36, for which the binding signal is 0.935 KA relative to UGCAUGU. As for B37, the binding signal is 0.163 KA relative to UGCAUGU. As for B38, the binding signal was 0.565 KA relative to UGCAUGU.

For the molecule B39, the binding signal was 0.155 KA relative to UGCAUGU.
